From the supplement of paper PMC9694430
Counter-ions that a name gives are not always drawn.

Experiments:
Experiment in all cases: thermal shift delta Tm vs DMSO control; higher = stronger stabilization (binding)
Details in all cases: 12.5 µM; protein concentration 2 µM
LOC_OS01G01410-cb001 = tested on: LOC_OS01G01410-cb001
Outline: (§1)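 Purified, E. coli-expressed rice kinase domain constructs were tested by differential scanning fluorimetry in 96-well plates: 19.5 μl of 2 μM kinase in 100 mM potassium phosphate pH 7.5, 150 mM NaCl, 10% glycerol, 5 × SYPRO Orange, plus compound in DMSO. Fluorescence was read from 25°C to 95°C at 0.05°C/s. Melting temperatures came from Boltzmann fits, and the shift is the triplicate mean relative to protein with DMSO alone.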

LOC_OS01G02750-cb003 = tested on: LOC_OS01G02750-cb003
Outline: as §1

LOC_OS01G10900-cb004 = tested on: LOC_OS01G10900-cb004
Outline: as §1

LOC_OS01G13800-cb001 = tested on: LOC_OS01G13800-cb001
Outline: as §1

LOC_OS01G14860-cb001 = tested on: LOC_OS01G14860-cb001
Outline: as §1

LOC_OS01G21960-cb002 = tested on: LOC_OS01G21960-cb002
Outline: as §1

LOC_OS01G39600-cb002 = tested on: LOC_OS01G39600-cb002
Outline: as §1

LOC_OS01G48390-cb002 = tested on: LOC_OS01G48390-cb002
Outline: as §1

LOC_OS01G51400-cb002 = tested on: LOC_OS01G51400-cb002
Outline: as §1

LOC_OS01G52050-cb004 = tested on: T1, LOC_OS01G52050-cb004
T1 sequence (whole entry): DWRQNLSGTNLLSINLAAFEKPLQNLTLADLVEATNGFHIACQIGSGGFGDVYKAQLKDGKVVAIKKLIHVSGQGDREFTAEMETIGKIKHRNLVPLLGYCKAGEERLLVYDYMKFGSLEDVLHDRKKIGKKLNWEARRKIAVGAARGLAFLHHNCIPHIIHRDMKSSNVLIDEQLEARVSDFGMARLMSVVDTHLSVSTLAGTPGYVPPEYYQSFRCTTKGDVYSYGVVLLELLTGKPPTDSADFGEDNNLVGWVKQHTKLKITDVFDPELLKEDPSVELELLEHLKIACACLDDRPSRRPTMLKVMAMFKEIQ
Outline: as §1

LOC_OS01G57100-cb003 = tested on: LOC_OS01G57100-cb003
Outline: as §1

LOC_OS01G60330-cb001 = tested on: LOC_OS01G60330-cb001
Outline: as §1

LOC_OS01G60700-cb002 = tested on: LOC_OS01G60700-cb002
Outline: as §1

LOC_OS01G63280-cb003 = tested on: LOC_OS01G63280-cb003
Outline: as §1

LOC_OS01G67340-cb003 = tested on: LOC_OS01G67340-cb003
Outline: as §1

LOC_OS01G70970-cb002 = tested on: LOC_OS01G70970-cb002
Outline: as §1

LOC_OS02G07810-cb001 = tested on: LOC_OS02G07810-cb001
Outline: as §1

LOC_OS02G08530-cb003 = tested on: LOC_OS02G08530-cb003
Outline: as §1

LOC_OS02G14120-cb001 = tested on: LOC_OS02G14120-cb001
Outline: as §1

LOC_OS02G17970-cb001 = tested on: LOC_OS02G17970-cb001
Outline: as §1

Cc1cnc(Nc2ccc(N3CCN(C)CC3)cc2)nc1Nc1cccc(S(=O)(=O)NC(C)(C)C)c1
thermal shift delta Tm (LOC_OS01G01410-cb001): 1.26 °C | thermal shift delta Tm (LOC_OS01G02750-cb003): 0.29 °C | thermal shift delta Tm (LOC_OS01G10900-cb004): 0.71 °C | thermal shift delta Tm (LOC_OS01G13800-cb001): 0.25 °C | thermal shift delta Tm (LOC_OS01G14860-cb001): 1.34 °C | thermal shift delta Tm (LOC_OS01G21960-cb002): 2.76 °C | thermal shift delta Tm (LOC_OS01G39600-cb002): 6.04 °C | thermal shift delta Tm (LOC_OS01G48390-cb002): 1.61 °C | thermal shift delta Tm (LOC_OS01G51400-cb002): 0.64 °C | thermal shift delta Tm (LOC_OS01G52050-cb004): 3.19 °C | thermal shift delta Tm (LOC_OS01G57100-cb003): 2.09 °C | thermal shift delta Tm (LOC_OS01G60330-cb001): 2.84 °C | thermal shift delta Tm (LOC_OS01G60700-cb002): 1.28 °C | thermal shift delta Tm (LOC_OS01G63280-cb003): 0.46 °C | thermal shift delta Tm (LOC_OS01G67340-cb003): 1.05 °C | thermal shift delta Tm (LOC_OS01G70970-cb002): 3.63 °C | thermal shift delta Tm (LOC_OS02G07810-cb001): 0.9 °C | thermal shift delta Tm (LOC_OS02G08530-cb003): 3.06 °C | thermal shift delta Tm (LOC_OS02G14120-cb001): 8.37 °C | thermal shift delta Tm (LOC_OS02G17970-cb001): 1.17 °C

C=CC(=O)Nc1cccc(Nc2nc(Nc3ccc(OCCOC)cc3)ncc2F)c1
thermal shift delta Tm (LOC_OS01G01410-cb001): 3.05 °C | thermal shift delta Tm (LOC_OS01G02750-cb003): 0.97 °C | thermal shift delta Tm (LOC_OS01G10900-cb004): 1.01 °C | thermal shift delta Tm (LOC_OS01G13800-cb001): -0.85 °C | thermal shift delta Tm (LOC_OS01G14860-cb001): 3.77 °C | thermal shift delta Tm (LOC_OS01G21960-cb002): 2.29 °C | thermal shift delta Tm (LOC_OS01G39600-cb002): -1.51 °C | thermal shift delta Tm (LOC_OS01G48390-cb002): 1.44 °C | thermal shift delta Tm (LOC_OS01G51400-cb002): 0.59 °C | thermal shift delta Tm (LOC_OS01G52050-cb004): 3.59 °C | thermal shift delta Tm (LOC_OS01G57100-cb003): 1.56 °C | thermal shift delta Tm (LOC_OS01G60330-cb001): 8.86 °C | thermal shift delta Tm (LOC_OS01G60700-cb002): 1.84 °C | thermal shift delta Tm (LOC_OS01G63280-cb003): 0.22 °C | thermal shift delta Tm (LOC_OS01G67340-cb003): 0.42 °C | thermal shift delta Tm (LOC_OS01G70970-cb002): 1.81 °C | thermal shift delta Tm (LOC_OS02G07810-cb001): 0.8 °C | thermal shift delta Tm (LOC_OS02G08530-cb003): 3.49 °C | thermal shift delta Tm (LOC_OS02G14120-cb001): 9.32 °C | thermal shift delta Tm (LOC_OS02G17970-cb001): 0.13 °C

COc1ccc2[nH]cc(/C=C3\C(=O)Nc4ccc(NC(=O)CCN5CCCCC5)cc43)c2c1
thermal shift delta Tm (LOC_OS01G01410-cb001): 0.24 °C | thermal shift delta Tm (LOC_OS01G02750-cb003): 1.49 °C | thermal shift delta Tm (LOC_OS01G10900-cb004): 0.91 °C | thermal shift delta Tm (LOC_OS01G13800-cb001): 1.6 °C | thermal shift delta Tm (LOC_OS01G14860-cb001): 2.18 °C | thermal shift delta Tm (LOC_OS01G21960-cb002): 1.64 °C | thermal shift delta Tm (LOC_OS01G39600-cb002): 0.22 °C | thermal shift delta Tm (LOC_OS01G48390-cb002): 0.82 °C | thermal shift delta Tm (LOC_OS01G51400-cb002): 0.58 °C | thermal shift delta Tm (LOC_OS01G52050-cb004): 0.72 °C | thermal shift delta Tm (LOC_OS01G57100-cb003): 0.21 °C | thermal shift delta Tm (LOC_OS01G60330-cb001): 1.51 °C | thermal shift delta Tm (LOC_OS01G60700-cb002): 1.62 °C | thermal shift delta Tm (LOC_OS01G63280-cb003): 1.06 °C | thermal shift delta Tm (LOC_OS01G67340-cb003): 1.09 °C | thermal shift delta Tm (LOC_OS01G70970-cb002): 0.85 °C | thermal shift delta Tm (LOC_OS02G07810-cb001): 0.83 °C | thermal shift delta Tm (LOC_OS02G08530-cb003): 1.82 °C | thermal shift delta Tm (LOC_OS02G14120-cb001): 1.59 °C | thermal shift delta Tm (LOC_OS02G17970-cb001): 1.88 °C

N=C(N)NC(=N)NCCc1ccccc1 [Phenformin HCl]
thermal shift delta Tm (LOC_OS01G01410-cb001): 0.54 °C | thermal shift delta Tm (LOC_OS01G02750-cb003): 0.14 °C | thermal shift delta Tm (LOC_OS01G10900-cb004): 0.3 °C | thermal shift delta Tm (LOC_OS01G13800-cb001): -0.2 °C | thermal shift delta Tm (LOC_OS01G14860-cb001): 0.25 °C | thermal shift delta Tm (LOC_OS01G21960-cb002): 0.77 °C | thermal shift delta Tm (LOC_OS01G39600-cb002): -0.37 °C | thermal shift delta Tm (LOC_OS01G48390-cb002): 0.38 °C | thermal shift delta Tm (LOC_OS01G51400-cb002): 0.25 °C | thermal shift delta Tm (LOC_OS01G52050-cb004): 0.48 °C | thermal shift delta Tm (LOC_OS01G57100-cb003): 2.51 °C | thermal shift delta Tm (LOC_OS01G60330-cb001): 0.5 °C | thermal shift delta Tm (LOC_OS01G60700-cb002): 0.54 °C | thermal shift delta Tm (LOC_OS01G63280-cb003): 0.18 °C | thermal shift delta Tm (LOC_OS01G67340-cb003): -0.23 °C | thermal shift delta Tm (LOC_OS01G70970-cb002): 0.29 °C | thermal shift delta Tm (LOC_OS02G07810-cb001): 0.75 °C | thermal shift delta Tm (LOC_OS02G08530-cb003): -0.63 °C | thermal shift delta Tm (LOC_OS02G14120-cb001): 1.22 °C | thermal shift delta Tm (LOC_OS02G17970-cb001): 0.39 °C

Cn1cc(-c2ccc(F)c(C(F)(F)F)c2)nc1C1CCN(c2ncnc3[nH]ncc23)CC1
thermal shift delta Tm (LOC_OS01G01410-cb001): 0.43 °C | thermal shift delta Tm (LOC_OS01G02750-cb003): 0.52 °C | thermal shift delta Tm (LOC_OS01G10900-cb004): 0.51 °C | thermal shift delta Tm (LOC_OS01G13800-cb001): 0.16 °C | thermal shift delta Tm (LOC_OS01G14860-cb001): 1.8 °C | thermal shift delta Tm (LOC_OS01G21960-cb002): 0.54 °C | thermal shift delta Tm (LOC_OS01G39600-cb002): 0.71 °C | thermal shift delta Tm (LOC_OS01G48390-cb002): 0.47 °C | thermal shift delta Tm (LOC_OS01G51400-cb002): -0.2 °C | thermal shift delta Tm (LOC_OS01G52050-cb004): 0.39 °C | thermal shift delta Tm (LOC_OS01G57100-cb003): 0.5 °C | thermal shift delta Tm (LOC_OS01G60330-cb001): 1.11 °C | thermal shift delta Tm (LOC_OS01G60700-cb002): 0.96 °C | thermal shift delta Tm (LOC_OS01G63280-cb003): -0.11 °C | thermal shift delta Tm (LOC_OS01G67340-cb003): 0.07 °C | thermal shift delta Tm (LOC_OS01G70970-cb002): 0.57 °C | thermal shift delta Tm (LOC_OS02G07810-cb001): 0.34 °C | thermal shift delta Tm (LOC_OS02G08530-cb003): 0.53 °C | thermal shift delta Tm (LOC_OS02G14120-cb001): 0.5 °C | thermal shift delta Tm (LOC_OS02G17970-cb001): 0.85 °C

CC(C)n1nc(-c2ccc3oc(N)nc3c2)c2c(N)ncnc21
thermal shift delta Tm (LOC_OS01G01410-cb001): 0.59 °C | thermal shift delta Tm (LOC_OS01G02750-cb003): 1.42 °C | thermal shift delta Tm (LOC_OS01G10900-cb004): 0.77 °C | thermal shift delta Tm (LOC_OS01G13800-cb001): -0.13 °C | thermal shift delta Tm (LOC_OS01G14860-cb001): 0.42 °C | thermal shift delta Tm (LOC_OS01G21960-cb002): 0.3 °C | thermal shift delta Tm (LOC_OS01G39600-cb002): -0.69 °C | thermal shift delta Tm (LOC_OS01G48390-cb002): 1.9 °C | thermal shift delta Tm (LOC_OS01G51400-cb002): 0.43 °C | thermal shift delta Tm (LOC_OS01G52050-cb004): 0.95 °C | thermal shift delta Tm (LOC_OS01G57100-cb003): 0.15 °C | thermal shift delta Tm (LOC_OS01G60330-cb001): 0.88 °C | thermal shift delta Tm (LOC_OS01G60700-cb002): 0.9 °C | thermal shift delta Tm (LOC_OS01G63280-cb003): 0.99 °C | thermal shift delta Tm (LOC_OS01G67340-cb003): 0.39 °C | thermal shift delta Tm (LOC_OS01G70970-cb002): 0.54 °C | thermal shift delta Tm (LOC_OS02G07810-cb001): 0.31 °C | thermal shift delta Tm (LOC_OS02G08530-cb003): 1.77 °C | thermal shift delta Tm (LOC_OS02G14120-cb001): 1.77 °C | thermal shift delta Tm (LOC_OS02G17970-cb001): 1.04 °C
